Assay outcomes as filed in PubChem BioAssay.
This is a sample that favours compounds with a hit; in the whole collection about 2.4% have one here.
Yeast superoxide = reduction of superoxide in aged yeast, primary screen, HTS. S. cerevisiae aged cells, superoxide DHE fluorescence; stronger effect = lower value. superoxide response (% of plate mean), % at 10 µM. 330,000 tested, 0.18% active;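 active = superoxide response under a set limit, about three screen SD below normal, cut at about 65% in these data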;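 note: yeast aged for seven days with compound at 30 °C before DHE staining; 100% = average MFI of all compound-treated wells on the plate with controls excluded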
M18AAP inhibitor = PfM18AAP inhibitors, malaria aminopeptidase, primary screen, biochemical, QFRET, recombinant enzyme; M18 aspartyl aminopeptidase (Plasmodium falciparum 3D7); H-Glu-NHMec fluorogenic cleavage; inhibition, % at 7.35 µM; 290,000 tested, 1.2% active;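 active = inhibition above the campaign mean inhibition over all tested compounds plus 3 SD, cut at about 28% in these data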;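 note: 0% = plate median of test compound wells and 100% = 2 mM ZnCl2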
APOBEC3A inh = APOBEC3A ssDNA deaminase inhibitors, primary screen, selectivity assay for APOBEC3G inhibitor project, biochemical, FAM/TAMRA oligo cleavage fluorescence; DNA dC->dU-editing enzyme APOBEC-3A (Homo sapiens), P31941; recombinant A3A, FAM/TAMRA ssDNA deamination fluorescence; inhibition, % at 20 µM; 330,000 tested, 0.41% active;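 active = at least 40% inhibition at 20 µM here, with at most 30% in a related deaminase screen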;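 note: plate controls were A3A with DMSO for no effect and wells lacking A3A enzyme for full effect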
Target sequence (P31941 whole entry, looked up): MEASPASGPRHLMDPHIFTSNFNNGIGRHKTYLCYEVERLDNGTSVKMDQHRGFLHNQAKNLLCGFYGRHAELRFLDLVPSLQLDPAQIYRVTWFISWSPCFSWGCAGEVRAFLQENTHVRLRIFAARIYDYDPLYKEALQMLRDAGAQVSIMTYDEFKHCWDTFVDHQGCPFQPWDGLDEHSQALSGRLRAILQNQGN
PfG6PD inh = PfG6PD enzyme inhibitors, primary screen, biochemical, fluorescence intensity, uHTS | glucose-6-phosphate dehydrogenase-6-phosphogluconolactonase (Plasmodium falciparum 3D7) | PfGluPho enzyme, NADPH resazurin-diaphorase fluorescence | inhibition, % at 20 µM | 350,000 tested, 0.78% active;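 active = inhibition reaching at least a set limit at 20 µM in the primary screen, cut at about 59% in these data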;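 note: 0% = DMSO wells with substrate and 100% = DMSO wells lacking glucose-6-phosphate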
APOBEC3G inh = APOBEC3G DNA deaminase inhibitors, primary screen, biochemical, fluorescence, single-stranded DNA substrate, uHTS | inhibition, % at 20 µM | recombinant A3G, ssDNA deamination FAM/TAMRA fluorescence | 330,000 tested, 0.28% active;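 active = inhibition of at least 40% at 20 µM, with no more than 30% in the related APOBEC3A deaminase screen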;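 note: plate controls were DMSO wells with A3G for no effect and wells lacking A3G enzyme for full effect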
Target sequence (Q9HC16 whole entry, looked up): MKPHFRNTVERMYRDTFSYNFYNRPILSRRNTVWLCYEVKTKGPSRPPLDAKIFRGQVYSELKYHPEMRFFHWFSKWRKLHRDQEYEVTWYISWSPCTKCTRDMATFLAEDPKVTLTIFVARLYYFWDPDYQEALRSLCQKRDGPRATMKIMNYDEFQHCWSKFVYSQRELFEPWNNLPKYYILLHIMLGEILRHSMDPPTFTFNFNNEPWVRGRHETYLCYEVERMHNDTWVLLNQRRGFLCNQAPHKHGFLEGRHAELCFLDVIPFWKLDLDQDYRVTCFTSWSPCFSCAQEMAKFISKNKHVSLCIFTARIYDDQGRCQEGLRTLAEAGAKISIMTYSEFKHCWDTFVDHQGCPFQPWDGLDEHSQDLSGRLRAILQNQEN
* = called active by the depositor; x = no result given.

SMILES	Yeast superoxide	M18AAP inhibitor	APOBEC3A inh	PfG6PD inh	APOBEC3G inh
O=C1N(Cc2ccccc2)CC2(Br)COCOC12O (stereo unspecified)	x	x	x	55.1	x
O=C(NN=C1CCCC1)c1ccc(O)cc1O	91.3	31.0*	-1.9	8.2	6.3
O=C(N/N=C/c1ccc([N+](=O)[O-])o1)c1ccc2c(c1)OCO2	117.6	29.9*	6.2	24.8	1.6
CC(=O)N(c1ccc2oc(=O)sc2c1)S(=O)(=O)c1ccccc1	74.2	28.6*	-0.3	18.2	2.1
O=C(CSc1ccccc1)Nc1cccc(S(=O)(=O)N2CCCC2)c1	101.8	-0.2	0.6	6.6	-3.0
Cc1[nH]n(-c2ccccc2)c(=O)c1C=NCCc1ccccc1	118.2	-3.6	-0.4	5.9	8.3
Cc1occc1C(=O)NNC(=O)Nc1ccc(F)cc1F	98.0	30.1*	-1.8	-15.8	-0.9
CSc1nc(O)c(Nc2cccc(Cl)c2)c(=O)[nH]1	94.0	30.8*	-4.0	18.2	-7.9
Cc1cc(-c2nnc(SCC(=O)Nc3nc(-c4ccccc4)cs3)o2)no1	104.8	30.2*	9.9	1.4	3.4
CC1=C(C(=O)Nc2cccc(C(=O)N3CCC(C(N)=O)CC3)c2)SCCO1	103.2	-1.1	-5.8	-7.1	-7.7
Cn1c(CNC(=O)CNC(=O)Cc2ccc(F)cc2)cc(=O)n(C)c1=O	95.9	0.9	-4.6	13.5	-10.5
Oc1c(Br)cc(/C=N/n2c(-c3ccccc3)n[nH]c2=S)c(O)c1Br	103.7	24.1	x	9.4	x
COc1ccccc1C(=O)C1CCCN(C(=O)c2ccco2)C1 (stereo unspecified)	100.8	-6.1	-2.3	4.4	-1.0
CC(=O)NC1=C(Nc2ccc(N(C)C)cc2)C(=O)c2ccccc2C1=O	126.2	29.0*	2.4	35.9	0.8
Cc1cccc(N2CCN(S(=O)(=O)c3cc(-c4cc(C)no4)ccc3C)CC2C)c1 (stereo unspecified)	137.9	-1.2	-2.3	13.3	-4.5
CCn1c(=O)n(CC)c2cc(N3CCCC3)c(NC(=O)c3ccc(C)c([N+](=O)[O-])c3)cc21	91.8	29.2*	-2.0	49.6	-2.5
CCN(CC)CCN(Cc1cc2cc3c(cc2[nH]c1=O)OCO3)C(=S)NCC1CCCO1 (stereo unspecified)	101.1	28.2*	-0.3	5.9	-1.5
CC(=O)Nc1cccc(NC(=S)Nc2cccc(Cl)c2C)c1	90.2	31.1*	-0.1	-9.1	-1.4
Clc1cnc(N/N=C/c2cccs2)c(Cl)c1	104.5	12.4	-2.8	0.2	-7.5
CCCC(=O)N(c1ccc(OCC)cc1)S(=O)(=O)c1ccc2c3c(cccc13)C(=O)N2C	100.0	2.8	-1.4	-1.6	-7.6
Cc1cc(C)n2cnnc2n1	112.3	0.2	1.1	-14.7	4.1
CCCCCCN1CCN(C2CN(Cc3ccc([N+](=O)[O-])cc3)S(=O)(=O)C2)CC1 (stereo unspecified)	x	x	x	9.4	x
Cc1ccccc1NC(=O)/C=C1\SC(=O)NC1=O	115.0	13.8	1.8	49.9	2.0
COc1cccc(CNCCNC(=O)c2nonc2N)c1	104.6	-2.8	4.4	-14.1	-4.2
CCCCCCOc1ccc(N2C(=O)CC(SC(=NCC)NCC)C2=O)cc1 (stereo unspecified)	65.2*	-12.3	-0.3	20.6	-6.0
SMILES	Yeast superoxide	M18AAP inhibitor	APOBEC3A inh	PfG6PD inh	APOBEC3G inh
C#CCOc1ccc(C2C3=C(CC(C)(C)CC3=O)N(CC(=O)O)C3=C2C(=O)CC(C)(C)C3)cc1OC	105.5	31.6*	-6.0	2.9	-5.0
O=C1CCC(=O)N1c1cccc(OS(=O)(=O)c2ccccc2)c1	88.7	35.7*	-6.7	3.2	-8.6
Cc1cc(Br)ccc1N=C1NC(=O)CS1	102.8	29.6*	-5.0	3.8	-6.9
COc1cccc(-n2c(Cn3nc(C(F)(F)F)cc3C)n[nH]c2=S)c1	95.5	8.0	-5.4	41.0	7.5
CC(C)n1c(=O)[nH]c2ccccc21	113.0	-10.5	2.5	10.7	-3.5
COc1ccc(/C=N/n2c(-c3ccc(C)cc3)n[nH]c2=S)cc1OC	93.6	4.8	-0.7	39.0	32.1
Cc1ccc(N2CC(O)CSC2=Nc2ccccc2)cc1 (stereo unspecified)	x	x	x	-6.5	x
CC(=O)Nc1nc(CC(C)C)cc(-c2ccccc2)c1C#N	102.8	-10.0	7.2	-4.4	-0.2
CC[C@H]1C(=O)[C@@H](Cc2ccccc2)[C@@H]2CCN3C(=O)CCC[C@H]1[C@H]23	x	x	x	2.2	x
Cc1ccn2c(Nc3ccc4c(c3)OCO4)c(-c3ccc(O)cc3)nc2c1	94.3	31.1*	-8.9	22.9	2.4
COCCn1nnnc1CN(Cc1cccnc1)Cc1cc2cc(OC)ccc2[nH]c1=O	x	29.0*	x	-6.3	x
COc1ccc(Oc2ccc(-c3ccn[nH]3)cc2)cc1	88.5	-2.3	-1.6	-0.7	-7.7
NC(=S)N/N=C/c1ccc2cccc(OCc3ccccc3)c2n1	91.0	43.5*	-5.8	19.4	-10.0
Oc1cccc(/C=N/Nc2cc(N3CCOCC3)nc(N3CCOCC3)n2)c1	96.2	5.3	-4.0	10.6	-6.4
O=C(O)COc1ccc(C(NC(=O)c2c(F)cccc2F)NC(=O)c2c(F)cccc2F)cc1	97.3	-5.0	-3.6	-4.2	-5.3
Cc1cccc(NC(=O)c2sc3nc(N)c(C#N)cc3c2N)c1	105.0	28.1*	x	30.1	x
COC(=O)CCCC(=O)OC	91.9	x	-1.0	2.5	-0.6
O=C(c1ccc(N2CCCC2=O)cc1)N1CCN(c2ccccc2Cl)CC1	44.5*	x	-0.9	10.5	-1.9
Cc1c(Br)c(O)c(Br)c(O)c1/C=N/n1c(-c2ccccc2)n[nH]c1=S	105.5	29.4*	-1.8	27.2	32.2
O=C(NC1CCSc2ccccc21)c1ccc(F)c(S(=O)(=O)N2CCOCC2)c1 (stereo unspecified)	82.6	-5.0	-0.2	-4.5	-1.0
C/C(=N\NC(=O)CC#N)C1COc2ccccc2O1 (stereo unspecified)	88.7	28.7*	-4.1	13.3	-11.0
O=C(O)c1ccc(S(=O)(=O)/N=C2\C=C(Nc3ccccc3F)C(=O)c3ccccc32)cc1	108.7	11.5	0.8	93.0*	-8.3
